What all share (type): functional
Assay [1] relates to Plasmodium falciparum. As to the kind of experiment: GSK_TCMDC: Inhibition of Plasmodium falciparum 3D7 in whole red blood cells, using parasite LDH activity as an index of growth. Test compounds present at 2uM.
Assay [2] has as its system Plasmodium falciparum. The assay is described as follows: GSK_TCMDC: Inhibition of Plasmodium falciparum Dd2 in whole red blood cells, using parasite LDH activity as an index of growth. Test compounds present at 2uM.
The test system of assay [3] is HepG2. As to the kind of experiment: GSK_TCMDC: Percent inhibition of human HepG2 cell line. Test compounds present at 10uM.

By Inhibition is commonly meant the change of the read-out against control, counted positive when it falls. Read a high Inhibition as strong suppression. As to `COc1ccc(C=NNc2nc(O)cc(-c3ccccc3)n2)cc1OC`, the Inhibition in assay [1] worked out at 92%; in assay [2], 93%; in assay [3], 22%.
On to `Cc1noc(C)c1-c1cccc(CNCc2cccc(-c3ccc(-c4nc5cc(C(F)(F)F)ccc5[nH]4)s3)c2)c1.O=C(O)C(F)(F)F`, for which the Inhibition in assay [1] stood at 100%; in assay [2] it was 95%; in assay [3], 23%.
In the same order, the values of `Cc1cc(N)c2cc(NC(=O)/C=C/c3ccc([N+](=O)[O-])cc3)ccc2n1` are 100%, 80% and 76%.
In the same order, the values of `C[C@@H](NC(=O)c1nn(-c2ccc(Cl)cc2)c(=O)c2ccccc12)C(C)(C)C` are 95%, 20% and 7%.
As for `Cc1cccc2nc(-c3cccc(-c4ccc(NC(=O)CCc5c[nH]cn5)cc4)c3)[nH]c12`, the Inhibition in assay [1] worked out at 100%; in assay [2] it was 92%; in assay [3], 3%.
As to `CC(=O)Nc1ccc(S(=O)(=O)NC2=NC(=N)N(OCc3ccc(Cl)c(Cl)c3)C(C)(C)N2)cc1`, the Inhibition in assay [1] worked out at 93%; in assay [2], 98%; in assay [3], 44%.
For `COC(=O)c1ccc2nc(-c3ccc(C(=O)NCc4ccc(Cl)c(Cl)c4)cc3)[nH]c2c1`, in that order: 95%, 3% and 1%.
As for `COc1ccc(Nc2nccc(-c3cccc(NC(=O)c4cc5cc(F)ccc5[nH]4)c3)n2)cc1`, the Inhibition in assay [1] is listed as 92%; in assay [2], 37%; in assay [3], 3%.
Consider `Cc1cccc(CN2CCC(CNC(=O)c3cc4c(-c5ccccc5F)nn(C)c4s3)CC2)c1`, for which the Inhibition in assay [1] worked out at 85%; in assay [2], 15%; in assay [3] it was 18%.
Turning to `CC(C)C[C@H](NC(=O)c1ccc(OCCN2CCOCC2)cc1)C(=O)N[C@H](/C=N/NC(=O)c1ccccc1)CCc1ccccc1`, the Inhibition in assay [1] is 98%; in assay [2], 90%; in assay [3], 17%.
In the same order, the values of `CN(C)CCCOc1ccc(-c2nc(-c3ccc4c(c3)CCC4=NO)c(-c3ccncc3)[nH]2)cc1.Cl` are 96%, 63% and 68%.
Take `COc1ccc2nccc([C@@H](O)CN3CCC(NCc4cnc5c(c4)NC(=O)CS5)CC3)c2c1.O=C(O)C(=O)O`: the Inhibition in assay [1] is on record as 87%; in assay [2], 29%; in assay [3] it was 0%.
In the case of `CN(C)CCNC(=O)c1cc2c(-c3ccc(Cl)cc3)nn(C)c2s1`, the Inhibition in assay [1] is 98%; in assay [2], 81%; in assay [3], 18%.
For `CN1CCc2ccc(NC(=O)Nc3cccc(C(=O)c4ccccc4)c3)cc2C1`, in that order: 83%, 16% and 11%.
For `O=C(/C=C/c1ccc(Cl)c(Cl)c1)N1CCC(CCN2CCC(c3nc4cc(O)ccc4[nH]3)CC2)CC1`, in that order: 100%, 60% and 42%.
For `Cc1cc(-c2cc3nc4c(c(O)n3n2)CCCC4)c(C)o1`, in that order: 94%, 82% and 4%.
In the case of `CC(C)(Oc1c(C2CCN(CCCCNC(=O)c3ccc(-c4ccc(Cl)cc4)cc3)CC2)ccc2c1CCCC2)C(N)=O`, the results for the Inhibition in assay [1], in assay [2] and in assay [3] were 93%, 5% and 100%, respectively.
In the same order, the values of `COc1ccc2ncc(Cl)c(CCN3C[C@H](CNCc4ccc5c(n4)NC(=O)CS5)[C@H](O)C3)c2n1.Cl` are 94%, 16% and 2%.
For `CCc1ccc(N2C(N)=NC(N)=NC2(C)C)cc1.Cl`, in that order: 94%, 0% and 51%.
In the same order, the values of `CCCCNC(=O)c1[nH]c2c(NC(=O)COc3ccccc3)cccc2c1-c1cccc(NC(=O)C(N)CO)c1` (stereo not drawn) are 87%, 0% and 11%.
Regarding `Clc1cccc(C=NN=c2cc[nH]c3ccccc23)c1`, the results for the Inhibition in assay [1], in assay [2] and in assay [3] were 100%, 44% and 5%, respectively.
For `CN1CCC[C@H]1COc1ccc(CN2CC[C@H](NC(=O)c3ccc(Cl)c(Cl)c3)C2)cc1Br.O=C(O)C(F)(F)F`, in that order: 100%, 20% and 81%.
For `Cc1noc(-c2ccc(N3CCC(C(=O)N4CCN(C(C)C)CC4)CC3)cc2)n1.Cl`, in that order: 95%, 0% and 0%.
For `COc1cc2c(cc1C(F)(F)F)N(C(=O)Nc1cccc(-c3ccc(CN(C)C)cc3)c1)CC2`, the Inhibition in assay [1] amounted to 100%; in assay [2], 93%; in assay [3] it was 95%.
In the same order, the values of `Cc1ccc(-c2cccc3c(NC(=O)Nc4ccc5nccc(N6CCN(C)CC6)c5c4)cccc23)cn1.Cl` are 90%, 89% and 6%.
In the same order, the values of `COc1ccc(CNC(=N)Nc2nc(-c3ccc(OCCCn4ccnc4)cc3)cs2)cc1.Cl` are 100%, 67% and 15%.
For `Cl.N#Cc1ccc2c(c1)CCN(CCC1CCC(NC(=O)c3cc4ccccc4[nH]3)CC1)CC2` (stereo not drawn), in that order: 89%, 25% and 17%.
For `Fc1cccc(CNc2ncc(-c3ccsc3)c(-c3nccs3)n2)c1`, the figures for the Inhibition in assay [1], in assay [2] and in assay [3] were 91%, 85% and 15%, respectively.
For `N=C(N)NCCN(Cc1ccccc1)c1ccc(Cl)cc1`, in that order: 100%, 99% and 0%.
In the same order, the values of `CC(=O)c1ccc(-n2ccnc2)cc1` are 92%, 0% and 0%.
For `CC(=O)Nc1nc(C(=O)Nc2cccc(-c3cccc(-c4nc5cccc(C)c5[nH]4)c3)c2)cs1`, in that order: 100%, 94% and 28%.

The values are drawn from ChEMBL document CHEMBL1157539, “Thousands of chemical starting points for antimalarial lead identification” (Nature, 2010).
